Molecules are shown by their SMILES. Results filed as inconclusive are left out. The source made the active and inactive calls. How the source made its calls: active means hit-call score of the fitted dose curve at least 0.9, where 1 is the maximum; inconclusive means response in the unintended direction; inactive means score below 0.9.

The target of this test is human Peroxisome Proliferator-activated Receptor alpha (PPARa), PPARA (gene 5465) (UniProt Q07869). In words: ATG_hPPARa_EcoTox2: Attagene TRANS-FACTORIAL EcoTox-2 HepG2 Assay for human Peroxisome Proliferator-activated Receptor alpha (PPARa). The procedure: ATG_EcoTox2 is a cell-based, multiplexed assay created by modifying the existing Attagene TRANS-FACTORIAL system to include a panel of nuclear receptors from some or all the following species: human (Homo sapiens), african clawed frog (Xenopus laevis), rainbow trout (Oncorhynchus mykiss), japanese medaka (Oryzias latipes), and zebrafish (Danio rerio). The ECOTOX2-FACTORIAL format uses HepG2, a human liver cell line, with measurements taken at 24 hours after chemical dosing in a 24-well plate. ATG_hPPARa_EcoTox2 is one of 29 assay components calculated in the ATG_EcoTox2 assay. It is designed to make measurements of mRNA induction, a form of inducible reporter, as detected with fluorescence intensity signals by Reverse transcription polymerase chain reaction (RT-PCR) and Capillary electrophoresis technology.The assay endpoint ATG_hPPARa_EcoTox2 was analyzed in the positive analysis fitting direction relative to DMSO as the negative control and baseline of activity. Using a type of inducible reporter, measures of mRNA for gain-of-signal activity can be used to understand the reporter gene at the transcription factor-level as they relate to the gene PPARa. Furthermore, this assay endpoint can be referred to as a primary readout, because this assay has produced multiple assay endpoints where this one serves a reporter gene function. […]
Sequence of human Peroxisome Proliferator-activated Receptor alpha (PPARa), PPARA (gene 5465) (Q07869 whole entry, looked up): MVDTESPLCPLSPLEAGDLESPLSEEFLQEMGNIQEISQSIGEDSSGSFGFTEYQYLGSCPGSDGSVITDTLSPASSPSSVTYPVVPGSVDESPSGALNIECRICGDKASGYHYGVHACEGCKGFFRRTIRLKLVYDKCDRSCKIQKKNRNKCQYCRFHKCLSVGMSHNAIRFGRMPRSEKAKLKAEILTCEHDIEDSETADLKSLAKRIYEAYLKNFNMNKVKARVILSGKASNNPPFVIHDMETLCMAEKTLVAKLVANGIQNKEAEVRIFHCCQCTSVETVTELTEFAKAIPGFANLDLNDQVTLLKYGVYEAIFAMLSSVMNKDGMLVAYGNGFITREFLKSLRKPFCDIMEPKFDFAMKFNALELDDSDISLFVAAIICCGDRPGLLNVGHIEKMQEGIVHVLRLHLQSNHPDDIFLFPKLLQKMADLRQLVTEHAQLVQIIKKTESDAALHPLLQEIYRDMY

For `O=C(O)C(F)(F)C(F)(F)C(F)(F)C(F)(F)C(F)(F)C(F)(F)C(F)(F)F`, the AC50 was 11.4 µM (active).

Consider `O=S(=O)(O)C(F)(F)C(F)(F)C(F)(F)C(F)(F)C(F)(F)C(F)(F)F`, for which the AC50 was 23 µM (active).

Values taken from PubChem BioAssay AID2284334 (EPA ToxCast).
